Bioassay records: PubChem BioAssay, National Center for Advancing Translational Sciences (NCATS)
Compounds with a hit are over-represented: about 19% of the library has one in this group of screens.
HT1080 IDH1KD tx: toxicity to HT-1080 IDH1 knockdown cells (counter line). 2% of 360,000 active. AID 686971. HT-1080 IDH1 knockdown viability, ATP luminescence, 48 h. Potency, µM (top dose mostly 46.1 µM), for the others: at the top dose activity, negative = toxicity, most hits filed as cytotoxic;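 note: potency is the fitted concentration of half-maximal effect; 0% = DMSO wells and -100% = cell-free medium wells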
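Knockdown cells (IDH1KD HT-1080) received compounds 2 h after plating at 750 cells/well and were kept 48 h at 37 °C in 5% FBS RPMI. A CellTiter-Glo luminescence read gave % activity for curve fitting.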
IL1B secr inh: inhibitors of inflammasome signaling (IL-1 beta secretion) | activity change, % at 57.5 µM | THP-1 LPS/ATP IL-1B secretion, AlphaLISA, 16 h; stronger effect = lower value | 4.7% of 360,000 active; in the data active = activity change below about -50%; inconclusive = mostly about -30% to -49%
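THP-1 cells pretreated 1 hr with compounds (up to 57.5 uM final), then stimulated with LPS (250 ng/mL final) plus ATP (1.25 mM final); secreted IL-1B measured by AlphaLISA after 16 hr, decreased signal indicating inhibition.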
DT40 TDP1 CPT: DT40-hTDP1 cell growth loss with CPT | Potency, µM (series often up to 46.2 µM), without a hit: top-dose activity change, negative = growth inhibition, most hits filed as inhibitors | AID 686979 | 12% of 420,000 active | chicken DT40 Tdp1-/-;hTDP1 cells + 20 nM CPT, ATP luminescence, 48 h; note: potency is the fitted concentration of half-maximal effect; nearly all actives have a fitted effect of over 55% in size
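Cell growth measured by CellTiter-Glo luminescence after a minimum 48 h, 37 C compound exposure with 20 nM CPT in Tdp1-knockout DT40 cells stably expressing hTDP1, seeded 400/well; qHTS titration format.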
HT1080-NT tox: kills 2HG-producing HT-1080-NT fibrosarcoma cells | 1.6% of 360,000 active | HT-1080-NT fibrosarcoma viability, CellTiter-Glo ATP luminescence, 48 h | Potency, µM (top dose mostly 46.1 µM), without a hit: top-dose activity, negative = less viability, hits mostly cytotoxic | AID 686970;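 note: NT is the 2HG producing partner of a matched IDH1 knockdown line; potency is the fitted concentration of half-maximal effect; 0% = DMSO-treated cells and -100% = media-only wells without cells; nearly all actives have a fitted effect of over 55% in size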
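Toxicity toward the 2HG-producing NT line was scored as %Activity, normalised to DMSO and no-cell wells, from CellTiter-Glo luminescence after 48 hours' treatment.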
DT40 TDP1 no CPT: qHTS for Inhibitors of human tyrosyl-DNA phosphodiesterase 1 (TDP1): qHTS in cells in absence of CPT; 15% of 420,000 active; Potency, µM (highest dose often 46.2 µM), for the others: at the highest dose activity change, negative = growth inhibition, actives largely listed as inhibitors; AID 686978, 2013; DT40 Tdp1-/- hTDP1 cells, no CPT, ATP luminescence, 48 h; note: potency is the fitted concentration of half-maximal effect; nearly all actives have a fitted effect of over 55% in size
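Stably hTDP1-transfected Tdp1-null chicken DT40 cells were treated with library compounds minus camptothecin and grown for at least 48 hr at 37 °C, after which cellular ATP was quantified by luminescence.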
Active calls of the source: *; ? = inconclusive; . = no result given; [ ] = dose if it differs, or a comment. Unless noted, calls come from the whole dose curve; as a rule, active = well fitted curve in the direction sought with a large enough effect; inconclusive = small, poorly fitted or top-dose-only effect, or another doubt; inactive = no such curve, though single readings can be large; an effect the other way counts as inactive or inconclusive. Unless noted, % is set by controls: 0 for no effect and ±100 for the full control effect.

SMILES	HT1080 IDH1KD tx	IL1B secr inh	DT40 TDP1 CPT	HT1080-NT tox	DT40 TDP1 no CPT
CC1=C(C(=O)Nc2ccccc2)C(c2ccccn2)n2nc(SCc3ccccc3)nc2N1 (configuration not stated)	.	.	5.2µM*	.	?
CCOC(=O)c1cc2c(=O)n3ccccc3nc2n(CC2CCCO2)c1=NC(=O)c1ccc(C)cc1 (configuration not stated)	.	.	-24%	.	-28%
O=C(Nc1ccccc1)Nc1cccc(C(F)(F)F)c1	-1%	-27	?	0%	?
Cc1ccc(C(=O)NCCC(=O)N2CCCC2)cc1	-4%	-7	19%	-2%	0%
c1ccc(C2=Nn3c(nnc3-c3cc(-c4ccccc4)n[nH]3)SC2)cc1	?	-2	?	?	?
Cc1ccc(CN2CCN(Cc3c[nH]c4ccccc34)CC2CCO)o1 (configuration not stated)	0%	0	7.3µM*	-26%	?
Cc1ccc(S(=O)(=O)N2CCN(c3ncccn3)CC2)cc1C	-1%	12	5.8µM*	-21%	?
CCc1ccccc1NC(=O)CSc1ncc2c(n1)-c1cc(Cl)ccc1N(Cc1ccccc1)S2(=O)=O	.	.	-24%	.	-15%
CN(C)S(=O)(=O)c1cccc(NC(=O)CSc2ncnc3ccccc23)c1	-11%	-100*	21µM*	-3%	18µM*
Cc1ccc(NC(=O)CN(C)CC(=O)Nc2ccc(N3CCOCC3)cc2)cc1F	-7%	-8	-30%	5%	?
Clc1ccc(OCCN2CCN(c3ncnc4sccc34)CC2)cc1	23µM*	-8	0.58µM*	4%	0.58µM*
COc1ccc(S(=O)(=O)N2CCCCCC2)cc1N(C)S(=O)(=O)c1ccc(Cl)cc1	-10%	-28	16µM*	?	18µM*
COc1ccc(-c2cc(NC=O)c3ncc(-c4cccc(C(=O)NCCN(C)C)c4)n3c2)cn1	-18%	-26	?	-26%	?
CCN(C(=O)c1cc(Cl)ccc1OC)c1ccccc1C	4%	29	?	-3%	21µM*
CCOc1ccc(C(=O)NCCc2sc(-c3ccc(C)cc3)nc2C)cc1	.	.	23µM*	.	?
Cc1c(C(=O)N(C)C2CCCCC2)sc2ncnc(N3CCN(c4ccccc4)CC3)c12	?	-16	13µM*	?	15µM*
Cc1ccc(F)cc1CNC(=O)C1CCC(=O)N(CC2CCCCC2)C1 (configuration not stated)	-1%	18	-17%	-2%	1%
COc1ccccc1NC(=O)c1c(N=Cc2cccc([N+](=O)[O-])c2)cnn1C	24%	.	4%	21%	-27%
O=C(NC1CCCCC1)C1c2ccccc2OCC(=O)N1CCCN1CCOCC1 (configuration not stated)	4%	17	4%	14%	3%
CC(Sc1ncccn1)C(=O)NNC(=O)c1cccc(Cl)c1 (configuration not stated)	-7%	-1	-8%	-3%	7%
FC(F)(F)c1ccc(CN2C[C@@H]3C(c4ccc(C(F)(F)F)cc4)C4(c5cccnc5)CC3(C4)[C@H]2c2ccccc2)cc1 (some centres not stated)	-16%	47	15µM*	-1%	15µM*
Cc1ccc(Sc2ncnc3onc(C)c23)cc1	-25%	-16	?	-9%	21µM*
COCC(C)n1c(=O)sc2ccccc2c1=O (configuration not stated)	-1%	48	-12%	-4%	-1%
CCOC(=O)Cc1csc(NC(=O)COc2ccccc2)n1	-6%	6	-17%	10µM*	-8%
O=S(=O)(CCN1CCCCC1)CCS(=O)(=O)CCN1CCCCC1	15%	-71*	?	16%	-27%
SMILES	HT1080 IDH1KD tx	IL1B secr inh	DT40 TDP1 CPT	HT1080-NT tox	DT40 TDP1 no CPT
Cc1cc(C)cc(N2CCn3c2nc2c3c(=O)n(CCCc3ccccc3)c(=O)n2C)c1	.	.	-1%	.	-7%
CCC(COC(=O)Nc1cccc(C)c1)NC(=O)OCC(C)C (configuration not stated)	6%	-8	?	11%	?
S=C(NCc1ccncc1)Nc1ccc(Cl)cc1Cl	-5%	22	?	-2%	-18%
Cn1c2ccccc2c2cc(C(=O)N3CCOc4ccc(C(C)(O)CCn5cccn5)cc4C3)ccc21 (configuration not stated)	.	.	-1%	.	-11%
CCC(C)NC(=O)CNC(=O)c1nn(-c2ccc(OC)cc2OC)c(=O)c2ccccc12 (configuration not stated)	0%	-8	-1%	4%	-12%
Cc1cccc(CN2CCN(CC(=O)NCCCN3CCN(c4ccc(F)cc4)CC3)C2=O)c1	?	-56*	11µM*	-20%	?
Cc1ccc(CN2[C@@H](CC3CCCCC3)COCCS2(=O)=O)cc1	7%	-19	?	19%	13µM*
Cn1c(=O)c2cc(NC(=O)CCc3cccnc3)ccc2n1Cc1cccc(C(F)(F)F)c1	2%	19	?	0%	18µM*
Cc1ccc(-n2c(C)cc(C(=O)NS(=O)(=O)c3ccc(C)cc3)c2C)cc1	-4%	7	-19%	-6%	?
COc1ccc(CC(=O)Nc2cccc(SC)c2)cc1	9%	-8	?	10%	-20%
O=C(CN1CCCC1)N1c2ccccc2Sc2ccccc21	-4%	-11	-12%	0%	-6%
COc1ccc(NC(=O)Cn2cc(S(=O)(=O)Cc3ccccc3)c3ccccc32)c(OC)c1	0%	16	5%	-19%	5%
CCOc1ccc(CN(C)C(=O)c2ccc(S(=O)(=O)N(C)c3ccccc3OC)cc2)cc1	-17%	-24	?	-9%[9.24 µM]	10µM*
CC(=O)Nc1ccc(/C(C)=N/Nc2nc(Nc3ccccc3)nc(N3CCOCC3)n2)cc1	?	-25	5.2µM*	?	7.3µM*
Cc1cc(C)c(S(=O)(=O)Nc2cccc(S(=O)(=O)N3CCOCC3)c2)c(C)c1	-1%	8	-8%	-1%	-5%
O=C(NCCn1cccn1)c1ccc(OC2CCN(CCc3ccccc3)CC2)cc1	1%	-81*	13%	-4%	-19%
CCOc1cccc(CNCCO)c1OCc1ccc(Cl)cc1Cl	-25%	0	16µM*	-4%	16µM*
CCCCC[C@H]1CN(CCCC)C(=O)[C@@H]1CC(=O)NCc1ccc(OC)cc1	11%	-21	?	2%	?
CC1(C(=O)NCc2cccc(C(F)(F)F)c2)CCN1CCc1ccccc1 (configuration not stated)	-28%	-9	?	?	?
